# Several values for one entry are separate records, joined by “and”; a condition that tells them apart may be missing. Identical values can stand only once. Non-standard residues stand in square brackets, D forms with d. Residues, ends and D or L forms follow the SMILES beside them. *: point of attachment. Tyr(3-Cl) = N[C@@H](Cc1ccc(O)c(Cl)c1)C(=O)O; Benzoyl(3,5-Cl2) = O=C(c1cc(Cl)cc(Cl)c1)*; Lys(Et2) = CCN(CC)CCCC[C@H](N)C(=O)O; Gly(cPent) = N[C@H](C(=O)O)C1CCCC1; NH(propargyl) = C#CCN*; CH2Cl = ClC*
# What was measured:
# Conditions in all cases: Compound concentration 20.0 uM
# [1] = biological target: Bromodomain-containing protein 4 (Homo sapiens) (UniProt O60885)
# [2] = biological target: Cyclin-dependent kinase 2 (Homo sapiens) (UniProt P24941)
# [3] = biological target: Casein kinase I isoform delta (Homo sapiens) (UniProt P48730)
# [4] = biological target: Glycogen synthase kinase-3 beta (Homo sapiens) (UniProt P49841)
# [5] = biological target: Mitogen-activated protein kinase 1 (Homo sapiens) (UniProt P28482)
# [6] = biological target: T1, Aurora kinase A (Homo sapiens) (UniProt O14965)
# T1 sequence (whole entry): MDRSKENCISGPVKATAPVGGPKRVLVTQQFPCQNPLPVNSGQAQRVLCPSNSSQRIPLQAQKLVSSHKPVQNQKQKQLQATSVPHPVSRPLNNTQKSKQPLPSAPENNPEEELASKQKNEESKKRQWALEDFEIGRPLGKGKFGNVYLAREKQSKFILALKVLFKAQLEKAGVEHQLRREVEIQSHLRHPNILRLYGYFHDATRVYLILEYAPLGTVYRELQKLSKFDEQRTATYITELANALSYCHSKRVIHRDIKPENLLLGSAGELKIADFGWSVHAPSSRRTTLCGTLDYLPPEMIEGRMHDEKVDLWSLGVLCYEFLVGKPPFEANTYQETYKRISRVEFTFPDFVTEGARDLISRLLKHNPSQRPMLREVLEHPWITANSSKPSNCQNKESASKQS
# [7] = biological target: T2, Transcription intermediary factor 1-alpha (Homo sapiens) (UniProt O15164)
# T2 sequence (whole entry): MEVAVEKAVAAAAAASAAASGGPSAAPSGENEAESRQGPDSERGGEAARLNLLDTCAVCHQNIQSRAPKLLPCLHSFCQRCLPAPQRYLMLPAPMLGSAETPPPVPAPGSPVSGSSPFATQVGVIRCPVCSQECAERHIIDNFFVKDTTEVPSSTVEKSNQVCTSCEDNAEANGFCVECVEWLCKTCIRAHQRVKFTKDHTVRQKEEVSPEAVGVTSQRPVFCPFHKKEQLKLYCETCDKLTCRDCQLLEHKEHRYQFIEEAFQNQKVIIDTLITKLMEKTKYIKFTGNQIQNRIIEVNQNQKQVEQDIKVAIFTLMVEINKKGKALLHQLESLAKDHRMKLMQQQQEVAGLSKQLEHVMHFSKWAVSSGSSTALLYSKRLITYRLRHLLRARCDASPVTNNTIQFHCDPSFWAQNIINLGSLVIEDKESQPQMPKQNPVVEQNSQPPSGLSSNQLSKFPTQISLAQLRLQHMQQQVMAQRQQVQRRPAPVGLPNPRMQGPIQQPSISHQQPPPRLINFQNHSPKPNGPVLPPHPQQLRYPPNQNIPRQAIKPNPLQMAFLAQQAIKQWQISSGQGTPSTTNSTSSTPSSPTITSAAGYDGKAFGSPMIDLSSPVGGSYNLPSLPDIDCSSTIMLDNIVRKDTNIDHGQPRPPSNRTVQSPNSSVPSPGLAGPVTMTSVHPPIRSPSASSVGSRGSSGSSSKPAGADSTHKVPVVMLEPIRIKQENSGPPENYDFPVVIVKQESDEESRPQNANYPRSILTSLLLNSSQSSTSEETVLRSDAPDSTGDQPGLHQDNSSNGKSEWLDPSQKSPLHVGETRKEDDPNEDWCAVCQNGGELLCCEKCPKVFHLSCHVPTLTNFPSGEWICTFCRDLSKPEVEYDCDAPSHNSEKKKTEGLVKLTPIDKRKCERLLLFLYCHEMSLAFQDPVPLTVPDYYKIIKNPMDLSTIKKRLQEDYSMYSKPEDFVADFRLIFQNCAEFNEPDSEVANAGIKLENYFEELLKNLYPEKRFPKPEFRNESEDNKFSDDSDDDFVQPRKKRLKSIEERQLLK
# [8] = biological target: Tyrosine-protein kinase ABL1 (Homo sapiens) (UniProt P00519)
# Chain of Tyrosine-protein kinase ABL1 (Homo sapiens) (P00519 whole entry): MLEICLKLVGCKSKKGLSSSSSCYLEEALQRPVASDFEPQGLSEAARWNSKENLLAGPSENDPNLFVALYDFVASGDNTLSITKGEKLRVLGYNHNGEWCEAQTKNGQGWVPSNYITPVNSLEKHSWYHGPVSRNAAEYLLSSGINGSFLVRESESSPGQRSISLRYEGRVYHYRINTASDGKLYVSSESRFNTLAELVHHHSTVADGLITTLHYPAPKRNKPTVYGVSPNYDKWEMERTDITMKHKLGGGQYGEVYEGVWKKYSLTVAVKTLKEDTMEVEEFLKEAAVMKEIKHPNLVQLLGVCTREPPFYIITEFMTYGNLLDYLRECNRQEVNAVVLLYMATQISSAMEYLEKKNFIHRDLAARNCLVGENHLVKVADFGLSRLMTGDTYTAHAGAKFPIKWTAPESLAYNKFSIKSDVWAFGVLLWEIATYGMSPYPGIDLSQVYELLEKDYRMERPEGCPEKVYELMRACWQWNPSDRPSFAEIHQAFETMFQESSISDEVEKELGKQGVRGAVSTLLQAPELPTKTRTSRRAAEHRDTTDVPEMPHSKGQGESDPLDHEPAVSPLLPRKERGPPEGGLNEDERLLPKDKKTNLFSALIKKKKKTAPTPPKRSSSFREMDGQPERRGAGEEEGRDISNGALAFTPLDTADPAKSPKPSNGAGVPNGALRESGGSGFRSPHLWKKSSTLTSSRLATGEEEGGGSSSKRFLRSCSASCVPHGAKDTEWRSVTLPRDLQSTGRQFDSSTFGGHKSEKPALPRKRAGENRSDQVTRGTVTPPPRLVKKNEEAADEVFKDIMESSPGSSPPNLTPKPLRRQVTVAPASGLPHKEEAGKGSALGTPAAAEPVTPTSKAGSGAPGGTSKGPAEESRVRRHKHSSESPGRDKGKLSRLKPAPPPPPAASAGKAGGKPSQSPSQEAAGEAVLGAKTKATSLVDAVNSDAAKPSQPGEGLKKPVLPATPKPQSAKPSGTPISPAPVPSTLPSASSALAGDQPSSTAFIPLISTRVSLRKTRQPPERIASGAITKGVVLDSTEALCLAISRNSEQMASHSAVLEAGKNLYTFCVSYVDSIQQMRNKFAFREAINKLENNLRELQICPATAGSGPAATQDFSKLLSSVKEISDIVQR
# Chain of Casein kinase I isoform delta (Homo sapiens) (P48730 whole entry, looked up, canonical isoform): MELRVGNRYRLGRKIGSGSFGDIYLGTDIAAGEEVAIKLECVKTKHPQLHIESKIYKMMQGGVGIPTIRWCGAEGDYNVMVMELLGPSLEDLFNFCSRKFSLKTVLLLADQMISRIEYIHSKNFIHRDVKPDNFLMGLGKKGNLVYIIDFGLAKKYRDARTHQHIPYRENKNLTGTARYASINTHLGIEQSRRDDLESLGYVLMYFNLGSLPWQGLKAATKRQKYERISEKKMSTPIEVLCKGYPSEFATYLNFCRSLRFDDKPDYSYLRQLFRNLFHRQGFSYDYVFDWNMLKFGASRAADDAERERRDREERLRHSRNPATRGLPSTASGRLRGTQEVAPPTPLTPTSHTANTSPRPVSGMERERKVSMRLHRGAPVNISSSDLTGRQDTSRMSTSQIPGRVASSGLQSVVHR
# Chain of Glycogen synthase kinase-3 beta (Homo sapiens) (P49841 whole entry, looked up): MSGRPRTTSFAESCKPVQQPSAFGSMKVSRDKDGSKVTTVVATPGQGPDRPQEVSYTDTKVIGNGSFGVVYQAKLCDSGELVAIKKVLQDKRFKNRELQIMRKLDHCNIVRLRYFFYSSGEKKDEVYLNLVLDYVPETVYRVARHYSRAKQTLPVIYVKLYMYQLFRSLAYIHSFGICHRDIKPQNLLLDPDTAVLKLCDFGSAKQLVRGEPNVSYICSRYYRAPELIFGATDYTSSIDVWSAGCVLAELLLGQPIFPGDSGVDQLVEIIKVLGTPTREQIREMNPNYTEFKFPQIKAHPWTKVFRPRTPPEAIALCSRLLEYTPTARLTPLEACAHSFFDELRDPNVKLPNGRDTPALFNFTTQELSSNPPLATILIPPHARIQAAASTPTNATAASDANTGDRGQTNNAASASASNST
# Chain of Mitogen-activated protein kinase 1 (Homo sapiens) (P28482 whole entry): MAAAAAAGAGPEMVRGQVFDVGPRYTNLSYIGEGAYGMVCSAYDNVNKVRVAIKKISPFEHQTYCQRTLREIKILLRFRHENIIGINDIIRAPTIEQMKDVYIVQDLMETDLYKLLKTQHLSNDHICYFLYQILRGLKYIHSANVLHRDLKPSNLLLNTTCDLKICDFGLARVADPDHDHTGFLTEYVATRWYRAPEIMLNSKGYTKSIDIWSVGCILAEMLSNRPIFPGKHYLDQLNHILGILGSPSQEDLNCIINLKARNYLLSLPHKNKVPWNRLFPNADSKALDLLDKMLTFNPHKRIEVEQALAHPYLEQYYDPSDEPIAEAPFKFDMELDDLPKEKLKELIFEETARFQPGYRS
SMILES,ΔTm [1],ΔTm [2],ΔTm [3],ΔTm [4],ΔTm [5] [°C],ΔTm [6],ΔTm [7],ΔTm [8]
Cc1nc(Nc2ncc(C(=O)Nc3c(C)cccc3Cl)s2)cc(N2CCN(CCO)CC2)n1,-1.33 °C,0.19 °C,1.36 °C,-0.52 °C,-0.01,4.44 °C,-0.67 °C,
Cc1nnn(C)c1-c1cnc2c3cc4cnn(C)c4cc3n([C@H](c3ccccc3)C3CCOCC3)c2c1,22.9 °C,-0.73 °C,0.09 °C,-1.29 °C,0.17,-2.95 °C,0.06 °C,0.34 °C
CC(C)(C)c1ccc(S(=O)(=O)NCc2ccc(C(=O)Nc3cccnc3)cc2)cc1,-2.48 °C,-0.13 °C,-0.13 °C,-1.45 °C,0.7,-2.1 °C,0.99 °C,0.45 °C
Nc1ncnc2c1ncn2[C@@H]1O[C@H](C(=O)N2CCN(CC(=O)Nc3cccc4c3CNC4=O)CC2)[C@@H](O)[C@H]1O,-1.31 °C,-0.11 °C,0.22 °C,-0.59 °C,0.31,-1.04 °C,-0.61 °C,0.45 °C
COc1c(CN)cc(CN)cc1OCCCN1Cc2ccccc2C1,-1.72 °C,-0.14 °C,-0.24 °C,-0.15 °C,0.22,-2.26 °C,0.95 °C,0.19 °C
COc1cc(C(=O)N2C[C@H](N)CC[C@@H]2C)cc2nc(-c3cc4cccnc4n3CC3CC3)n(C)c12,0.61 °C,0.15 °C,-0.38 °C,-1.31 °C,-0.7,-1.15 °C,0.53 °C,0.14 °C
COc1cc(Oc2ccnc3cc(OC)c(OC)cc23)ccc1NC(=O)NC(C)c1nccs1 (configuration not stated),-3.36 °C,,0.28 °C,-1.46 °C,-9.78,-0.11 °C,-0.38 °C,9.54 °C
CCN(CC)S(=O)(=O)c1cc(Nc2nccc(-c3ccnc(-c4ccc(NC(=O)NC)cc4)c3)n2)ccc1Cl,0 °C,0 °C,0.81 °C,24.1 °C,0,0 °C,0 °C,15.6 °C
CC(C)(C)C1CCN(C(=O)n2ncc(C(O)(c3ccccc3)c3ccccc3)n2)CC1,-5.41 °C,-2.83 °C,0.67 °C,-5.44 °C,0.52,-4.85 °C,-0.34 °C,-2.72 °C
O=C(C1CC1)N1CCN(Cn2sc3ccccc3c2=O)CC1,-4.76 °C,-3.3 °C,-0.26 °C,0 °C,-4.19,-1.92 °C,0 °C,-7.31 °C
CCOc1ccc(Cc2cc([C@]34OC[C@](CO)(O3)[C@@H](O)[C@H](O)[C@H]4O)ccc2Cl)cc1,2.11 °C,0.62 °C,-0.26 °C,-0.1 °C,0.67,-0.99 °C,1.7 °C,0.25 °C
CCc1c(-c2ccccc2)c(-c2ccccc2)nn1-c1ccccc1-c1cccc(OCC(=O)O)c1,-8.88 °C,-1.12 °C,-2.01 °C,0 °C,-0.5,-3.9 °C,-3.28 °C,-0.2 °C
"C#CCNC(=O)[C@H](CO)NC(=O)[C@H](CCCCN(CC)CC)NC(=O)[C@@H](NC(=O)[C@@H](NC(=O)[C@H](Cc1ccc(O)c(Cl)c1)NC(=O)c1cc(Cl)cc(Cl)c1)C1CCCC1)[C@@H](C)CC ({Benzoyl(3,5-Cl2)}-[Tyr(3-Cl)][Gly(cPent)]I[Lys(Et2)]S-{NH(propargyl)})",-3.03 °C,0.1 °C,0.08 °C,-0.72 °C,0.49,-2.28 °C,0 °C,0.75 °C
COc1cc2/c(=N/c3ccc(Br)cc3F)nc[nH]c2cc1OCC1CCN(C)CC1,-0.83 °C,0.52 °C,1.25 °C,-0.61 °C,0.07,,-1.14 °C,
CN1CCN(c2ccc3nc(-c4c(N)c5c(F)cccc5[nH]c4=O)[nH]c3c2)CC1,-0.49 °C,0.73 °C,2.74 °C,3.22 °C,-0.2,2.63 °C,-0.57 °C,
COCc1nc2cnc3cc(-c4c(C)noc4C)c(OC[C@H]4CCNC4)cc3c2n1[C@H](C)c1ccccc1,,0.15 °C,0.02 °C,-0.25 °C,0.32,-1.27 °C,1.49 °C,0.66 °C
CNCc1ccc(-c2[nH]c3cc(F)cc4c3c2CCNC4=O)cc1,-1.77 °C,0.36 °C,0.56 °C,5.05 °C,0.13,,-0.05 °C,0.58 °C
Cc1cccc(Nc2ccncc2S(=O)(=O)NC(=O)NC(C)C)c1,-2.84 °C,-0.02 °C,-0.02 °C,-0.74 °C,0.43,-2.33 °C,0.72 °C,0.72 °C
CC(=Cc1cc(C)ccc1C=C(C)C(=O)NC(=N)N)C(=O)N=C(N)N,-2.96 °C,-0.11 °C,0 °C,-0.1 °C,0.25,-2.39 °C,-3.05 °C,0.75 °C

SMILES,ΔTm [1],ΔTm [2],ΔTm [3],ΔTm [4],ΔTm [5] [°C],ΔTm [6],ΔTm [7],ΔTm [8]
CCN(c1cc(C#CCN2CCOCC2)cc(C(=O)NCc2c(C)cc(C)[nH]c2=O)c1C)[C@H]1CC[C@H](N(C)CCOC)CC1,-1.47 °C,0.53 °C,0.46 °C,-0.17 °C,0.04,-0.54 °C,-0.98 °C,0.47 °C
OC[C@H]1O[C@@H](c2ccc(Cl)c(Cc3ccc(OCCOC4CC4)cc3)c2)[C@H](O)[C@@H](O)[C@@H]1O,-2.67 °C,0.19 °C,-1.19 °C,-0.38 °C,0.15,-2.84 °C,0.19 °C,0.7 °C
CS(=O)(=O)c1ncn2c(NCc3c(F)ccc4c3CCO4)ncc(-c3ccc(C4CC4)nc3)c12,-3.29 °C,0.06 °C,-0.23 °C,-0.29 °C,0.08,-2.48 °C,-0.37 °C,0.63 °C
OC1CN=C2c3ccn([C@@H]4O[C@H]([C@H](O)c5ccc(Cl)cc5)[C@@H](O)[C@H]4O)c3N=CN21 (some centres not stated),-1.38 °C,0.66 °C,0.22 °C,-0.73 °C,0.16,-0.39 °C,-1.14 °C,0.73 °C
O=C(O)C1CCCN(CCC=C(c2ccccc2)c2ccccc2)C1 (configuration not stated),-2.59 °C,0 °C,-0.19 °C,-0.66 °C,0.13,-2.34 °C,-1.2 °C,0.13 °C
CC(C)Oc1ccc2c(=O)[nH]c3sccc3c2c1,-1.93 °C,0.87 °C,1.82 °C,0.89 °C,0.11,-0.48 °C,-0.42 °C,2.81 °C
COc1ccccc1S(=O)(=O)Nc1ccc2c(c1)CN(C)C(=O)N2,,0.12 °C,-0.3 °C,-0.34 °C,0.22,-2.31 °C,-0.41 °C,0.3 °C
CN(Cc1cc(Br)cc(Br)c1N)C1CCCCC1,-2.64 °C,-0.09 °C,-0.11 °C,-0.69 °C,,-0.8 °C,0.31 °C,-0.03 °C
CSc1cccc(Nc2ncc3cc(-c4c(Cl)cccc4Cl)c(=O)n(C)c3n2)c1,-0.42 °C,0.94 °C,0.35 °C,,-1,-0.33 °C,,
CC(=O)N[C@@H](Cc1ccccc1)C(=O)N[C@@H](CC(C)C)C(=O)N[C@H](C(=O)N[C@@H](CC(=O)O)C(=O)CCl)[C@@H](C)O (Ac-FLTD-CH2Cl),-2.88 °C,0.03 °C,0.15 °C,-0.18 °C,-0.16,-0.89 °C,-0.91 °C,0.28 °C
C[C@H](c1nc2c(cnn2C2CCOCC2)c(=O)[nH]1)N1CC(Oc2ccccc2)C1,-2.52 °C,0.6 °C,-0.29 °C,3.31 °C,0.49,-1.78 °C,0.73 °C,0.76 °C
O=C(NO)c1ccc(CN(c2cnccn2)c2cnccn2)cc1,-1.6 °C,-0.02 °C,0.05 °C,-1.38 °C,-0.44,-0.32 °C,-1.38 °C,0.4 °C
CNc1ncc2cc(-c3cc(NC(=O)NCCC(C)(C)C)c(F)cc3C)c(C)nc2n1,-2.79 °C,0.45 °C,0.25 °C,1.15 °C,-2.34,-0.92 °C,-0.11 °C,
COc1ccc(Cc2nc(O)c3c(C)nc([C@@H](CCCc4ccccc4)[C@@H](C)O)n3n2)cc1OC,-2.72 °C,0 °C,-0.14 °C,1.15 °C,0.16,-1.36 °C,-0.56 °C,-0.12 °C
COc1cc(Nc2ncc(F)c(Nc3ccc4c(n3)NC(=O)C(C)(C)O4)n2)cc(OC)c1OC,-1.7 °C,0.13 °C,-0.37 °C,2.52 °C,-3.17,,-0.42 °C,4.14 °C
FC(F)(F)Oc1ccc(Oc2ccnc(N3CCC(NC(=S)Nc4cccnc4)CC3)c2Cl)c(Cl)c1,-3.17 °C and -5.35 °C,-0.35 °C and 0.35 °C,-2.73 °C and 0.27 °C,,,0.16 °C and -1.29 °C,1.66 °C and 0 °C,0 °C and -0.06 °C
CCOC(=O)Oc1c(OC)cc(C(=O)O[C@H]2C[C@H]3CN4CCc5c([nH]c6cc(OC)ccc56)[C@@H]4C[C@H]3[C@@H](C(=O)OC)[C@@H]2OC)cc1OC,-2.32 °C,0.27 °C,-0.84 °C,-0.14 °C,-0.02,-2.27 °C,0.01 °C,0.54 °C
CC(C)Cc1nn(C)c(=O)c2c(SCCCO)n(Cc3cccc4ccccc34)cc12,-4.1 °C and -4.31 °C,-0.96 °C and -1.96 °C,-8.7 °C and -11.7 °C,-0.77 °C and -4.36 °C,,-2.79 °C and -2.11 °C,-0.87 °C and 0.82 °C,-3.82 °C and -3.97 °C
COc1ccc(CC[C@H]2CCC[C@@H](CCc3ccc(OC)cc3)N2C[C@@H](O)CO)cc1,-3.11 °C,0.11 °C,-0.1 °C,-0.21 °C,0.31,-2.3 °C,-0.71 °C,0.7 °C

# Source: ChEMBL document CHEMBL5724796, “Tm Shift (DSF) assay results for EUbOPEN Chemogenomics Library” (2024)
